Rows were chosen to be rich in hits. Some 3.4% of all compounds tested hit in one or more screens of this group.
TEAD-YAP block = TEAD-YAP interaction inhibition; actives 1.4% (n = 640,000); HEK-TIYL cells, TEAD-Gal4/YAP UAS-luciferase luminescence; inhibition, % at 9.12 µM; in the data active = inhibition above about 32%
MITF primary = inhibitors of human MITF; O75030; actives 0.91% (n = 650,000); inhibition, % at 2.6 µM; AlphaScreen MITF homodimerization, bead proximity signal; in the data active = inhibition above about 50%
GPR151 ag = activates the human receptor GPR151; Q8TDV0; PathHunter beta-arrestin GPR151 cells, luminescence; activation, % at 11.2 µM; actives 1% (n = 650,000); in the data active = activation above about 4.9%
FBW7 activator = activators of human E3 ligase FBW7. AlphaScreen FBW7–phospho-cyclin E peptide binding, activator screen. normalized activity (activation), % at 26.1 µM. actives 0.13% (n = 650,000). AID 1259310; in the data active = normalized activity above about 1.9%;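 also: purified mutant Fbw7 with reduced substrate affinity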
Target sequence (Q969H0 whole entry, looked up): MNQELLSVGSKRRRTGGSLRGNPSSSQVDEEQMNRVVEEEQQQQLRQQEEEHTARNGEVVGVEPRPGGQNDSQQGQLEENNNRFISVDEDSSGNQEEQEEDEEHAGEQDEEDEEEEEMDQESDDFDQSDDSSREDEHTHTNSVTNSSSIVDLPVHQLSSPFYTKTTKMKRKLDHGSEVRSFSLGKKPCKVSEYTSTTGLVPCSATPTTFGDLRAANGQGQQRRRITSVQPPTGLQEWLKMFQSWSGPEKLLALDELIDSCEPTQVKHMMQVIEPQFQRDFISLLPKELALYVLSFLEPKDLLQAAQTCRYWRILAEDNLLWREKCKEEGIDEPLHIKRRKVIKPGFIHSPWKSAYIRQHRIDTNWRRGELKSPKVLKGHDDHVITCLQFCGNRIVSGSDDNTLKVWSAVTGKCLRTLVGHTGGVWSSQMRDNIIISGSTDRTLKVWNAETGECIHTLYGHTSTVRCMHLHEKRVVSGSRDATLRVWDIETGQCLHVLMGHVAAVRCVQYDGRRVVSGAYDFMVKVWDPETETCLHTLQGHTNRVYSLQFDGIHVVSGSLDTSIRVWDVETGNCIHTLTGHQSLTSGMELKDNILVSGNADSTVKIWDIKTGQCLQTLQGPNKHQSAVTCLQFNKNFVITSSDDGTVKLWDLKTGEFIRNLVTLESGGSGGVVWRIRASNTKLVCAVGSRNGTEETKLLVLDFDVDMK
GPR151 confirm = human GPR151 activation, confirmation screen | shares compounds with GPR151 ag | GPR151 PathHunter beta-arrestin cells, luminescence, 90 min; % of EA-reagent control over plate median | activation, % at 11.2 µM | 6,700 tested, under 10 active | AID 1508609;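 active = mean percent activation across replicates above the confirmation screen cutoff of 4.91%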
GPR119 counter = activates human GPR119 in a GPR151 counter-screen | shares compounds with GPR151 ag | GPR119 PathHunter beta-arrestin cells, luminescence, 90 min; 0 = compound-well median, 100 = enzyme-acceptor control | activation, % at 11.2 µM | actives 0.3% (n = 6,700) | AID 1508611;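 active = mean percent activation in the counterscreen above 29.09%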;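 also: counterscreen on off-target GPR119 to flag nonselective hits from the GPR151 activator screen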
Each line names hits and unclear results; the compound was inactive in the other large screens (follow-up assays come after a bar, where shown); ! = a repeat was not active.

CCc1cc(N2CCCC2)n2nc3nc(C)cc(C)c3c2n1	none
Cc1ccc(F)cc1S(=O)(=O)N1CCC(c2nc(-c3cccnc3)no2)CC1	none
CC1=C(C(=O)CN2CCN(c3ccccc3)CC2)N2C=CC=CC2N1 (stereo unspecified)	GPR151 ag 9.2 | GPR151 confirm inactive | GPR119 counter inactive
Cc1cccc(Cn2c(SCC(C)C)nc3c2c(=O)[nH]c(=O)n3C)c1	GPR151 ag 5.2 | GPR151 confirm inactive | GPR119 counter inactive
CC(=O)n1c(SCC(=O)Nc2ccc(C(C)C)cc2)nc2ccccc21	GPR151 ag 6.8 | GPR151 confirm inactive | GPR119 counter inactive
CCCCCn1c(SCc2ccccn2)nc2cc(C(=O)N3CCN(c4ccccc4)CC3)ccc2c1=O	GPR151 ag 5.1 | GPR151 confirm inactive | GPR119 counter inactive
CCn1c(SCC(=O)Nc2ccc(C(=O)OC)cc2)nc2cccnc21	GPR151 ag 5.5 | GPR151 confirm inactive | GPR119 counter inactive
COc1ccc(CCNc2cc(-c3ccc(OC)nc3)ncn2)cc1	GPR151 ag 5.2 | GPR151 confirm inactive | GPR119 counter inactive
Cc1nn(CC(=O)NCC#N)c(C)c1[N+](=O)[O-]	GPR151 ag 5.0 | GPR151 confirm inactive | GPR119 counter inactive
COc1ccc(S(=O)(=O)NCc2csc(-c3cccnc3)n2)cc1OC	GPR151 ag 6.5 | GPR151 confirm inactive | GPR119 counter inactive
NC(=O)CSc1nnc(Cc2ccccc2)n1-c1ccc(F)cc1	GPR151 ag 6.0 | GPR151 confirm inactive | GPR119 counter inactive
CCOC(=O)c1sc(/N=C/N(C)C)c(C(=O)OCC)c1C	GPR151 ag 11 | GPR151 confirm inactive | GPR119 counter inactive
CCOc1ccc2ccccc2c1C(=O)NCc1ccccn1	GPR151 ag 21 | GPR151 confirm inactive | GPR119 counter inactive
Cc1c(Cl)cccc1Nc1ccccc1C(=O)O	GPR151 ag 7.5! | GPR151 confirm inactive | GPR119 counter inactive
CC(=O)C1=C(c2cccc([N+](=O)[O-])c2)N(C(C)=O)n2c(nnc2C2CCCCC2)S1	none
O=C1C2C3CCC(C3)C2C(=O)N1c1ccc(OS(=O)(=O)c2ccccc2)cc1 (stereo unspecified)	GPR151 ag 7.6 | GPR151 confirm inactive | GPR119 counter inactive
CCn1c(SCC(=O)Nc2ccc(C(N)=O)cc2)nnc1-c1ccco1	GPR151 ag 6.8 | GPR151 confirm inactive | GPR119 counter inactive
COc1ccc(CCN(C)C2CCCN(Cc3c(C)nn(C)c3Cl)C2)cc1OC (stereo unspecified)	GPR151 ag 5.9 | GPR151 confirm inactive | GPR119 counter inactive
CN1CCN(C(=O)c2ccc(-c3nc(NCc4nc5ccccc5[nH]4)c4ncn(-c5ccccc5)c4n3)cc2)CC1	none
COc1cc(-c2[nH]nc3c2C(c2ccccc2Cl)C(C#N)=C(N)O3)cc(OC)c1OC (stereo unspecified)	none
Nc1nnc(Cc2cccc(Br)c2)s1	GPR151 ag 11 | GPR151 confirm inactive | GPR119 counter inactive
Fc1cccc(-c2cc3nc4c(c(N5CCOCC5)n3n2)CCC4)c1	GPR151 ag 6.7 | GPR151 confirm inactive | GPR119 counter inactive
COC(=O)C(CC(C)C)NC(=O)CSC1=NC(=O)C(c2ccccc2)C(=O)N1 (stereo unspecified)	GPR151 ag 5.6 | GPR151 confirm inactive | GPR119 counter inactive
NC(=O)C1CCN(CC(=O)Nc2c3c(nc4ccccc24)CCC3)CC1	none
CCCCn1nnnc1SCC(=O)NNC(=O)c1ccco1	GPR151 ag 5.9 | GPR151 confirm inactive | GPR119 counter inactive
O=C(O)CCC/C=C\C[C@@H]1[C@@H](/C=C/[C@@H](O)COc2ccccc2)[C@H](O)C[C@@H]1O	none (no result: TEAD-YAP block, FBW7 activator)
CCC(C)C(NC(=O)c1ccccc1NC(=O)c1ccccc1)C(=O)N1CCOCC1 (stereo unspecified)	GPR151 ag 9.8 | GPR151 confirm inactive | GPR119 counter inactive
COc1cccc(/C=N\NC(=O)c2cnccn2)c1O	GPR151 ag 5.3 | GPR151 confirm inactive | GPR119 counter inactive
C=CCOc1ccccc1C(c1c(C)[nH][nH]c1=O)c1c(C)[nH][nH]c1=O	GPR151 ag 9.5 | GPR151 confirm inactive | GPR119 counter inactive
CCN(CC)CCNC(=O)c1cc(Cl)c(N)cc1OC	GPR151 ag 6.6! | GPR151 confirm inactive | GPR119 counter inactive
COC1CCN(c2nc3nonc3nc2NCc2cccs2)CC1	GPR151 ag 8.8 | GPR151 confirm inactive | GPR119 counter inactive
O=C(CN1CCCc2ccccc21)Nc1ccc(Br)cc1	GPR151 ag 12 | GPR151 confirm inactive | GPR119 counter inactive
CCOC(=O)N(CC#N)c1ccc(C)cc1	none
O=C(Nc1nc2c(Cl)cccc2s1)c1ccc(S(=O)(=O)N2CCOCC2)cc1	none
CCOc1c(Br)cc(C2C(C(=O)N3CCOCC3)=C(C)NC3=C2C(=O)CCC3)cc1OC (stereo unspecified)	GPR151 ag 6.2 | GPR151 confirm inactive | GPR119 counter inactive
COc1cc2c(cc1NC(=O)C/C(C)=N/NC=O)oc1ccccc12	GPR151 ag 13 | GPR151 confirm inactive | GPR119 counter inactive
COc1ccccc1OCCn1cc(/C=C(\C#N)C(=O)NC2CC2)c2ccccc21	GPR151 ag 5.6 | GPR151 confirm inactive | GPR119 counter inactive
CCn1c(=O)c2c(nc3n2CC(C)CN3c2cccc(C)c2)n(C)c1=O (stereo unspecified)	none
COc1cc(C(=O)Nc2ccc3oc(-c4ccc(I)cc4)nc3c2)cc(OC)c1OC	GPR151 ag 20.9 | GPR151 confirm inactive | GPR119 counter inactive
CN(C)c1ccc2c(c1)OC(N)=C(C#N)C2c1ccc(C(F)(F)F)cc1 (stereo unspecified)	none
Cc1cc(C(=O)O/N=C(\N)c2ccc(Br)cc2)ccc1[N+](=O)[O-]	GPR151 ag 6.4 | GPR151 confirm inactive | GPR119 counter inactive
O=C(CCC(=O)N1CCN(c2ccccc2)CC1)N1CCN(c2ccccc2)CC1	none
Cc1nc2ccc(Nc3nccc(-c4cncc(N5CCOCC5)c4)n3)cc2o1	none
CCOc1ccc(CN2CCN(C(=O)C(c3ccccc3)c3ccccc3)CC2)cc1	none
Cn1c(/C(C#N)=C/c2cccc([N+](=O)[O-])c2O)nc2ccccc21	none
CCN1CCN(c2nc3c(c(=O)n(C)c(=O)n3C)n2CCSc2ncccn2)CC1	GPR151 ag 8.0 | GPR151 confirm inactive | GPR119 counter inactive
CN1CCCN(Cc2ccc(Cl)c(Cl)c2)CC1	none
CC(C)(C)N1C(=O)c2ccc(Oc3cccc([N+](=O)[O-])c3)cc2C1=O	none
COc1cccc(CN2CCN(S(=O)(=O)c3cccc([N+](=O)[O-])c3)CC2)c1	none
Fc1ccccc1/C=N\Nc1nc2ccccc2o1	GPR151 ag 11 | GPR151 confirm inactive | GPR119 counter inactive
COc1cc2c(cc1/C=C1/C(C)=C(C#N)c3nc(N)c(C#N)c(C)c31)OCO2	none
Clc1cccc(-n2nnnc2C(c2ccccc2)N2CCCCC2)c1 (stereo unspecified)	none
CC1(C)C(=O)NC2CCCCC2N1C(=O)CCl (stereo unspecified)	GPR151 ag 5.3 | GPR151 confirm inactive | GPR119 counter inactive

Screens as filed in PubChem BioAssay.
